The values that follow come from PubChem BioAssay (NCATS).

Results filed as inconclusive are left out. Entries that show only a call come without a potency. Activity calls are given as the source filed them. Calls follow the shape of the dose curve; as a rule, active = well fitted cell-killing curve with a large enough effect; inconclusive = small, poorly fitted or top-dose-only effect; inactive = flat fitted curve, though single readings scatter.
Potency is read from the fitted curve at half-maximal effect.

The assay is described as follows: qHTS of pediatric cancer cell lines to identify multiple opportunities for drug repurposing: Primary screen for DAOY cells (AID 1347090). Also: nearly all actives have a fitted effect of over 55% in size. As to conditions: DAOY medulloblastoma viability, CellTiter-Glo luminescence, 48 h; series mostly up to 46 µM. From the text:
Drug repurposing or repositioning has been offered as a strategy for drug development in oncology programs. This approach has special potential for childhood cancers and other rare or orphan diseases, where the expected return on new drug development has been a disincentive to pharmaceuticals.
In this project we exploit the poly-pharmacology of drugs to discover new indications via phenotypic screening of a panel of 19 well-characterized cell lines derived from solid tumors seen in children and adolescents. The goal is to identify approved drugs with previously unrecognized anticancer properties that has the potential to reveal new mechanisms and biological processes involved in carcinogenesis or drug resistance. We employed a titration-based paradigm (quantitative high-throughput screening or qHTS), where all compounds were tested at multiple concentrations for their effect on cell viability. Concentration-response curves (CRCs) were derived directly from the primary screen, and both potency and efficacy values were used to identify compounds with robust bioactivity profiles. We screened the NIH Chemical Genomics Center (NCGC) Pharmaceutical Collection (NPC) and Mechanism Interrogation Plate (MIPE) small molecule collections of approved and investigational compounds against these cell lines; and measured metabolically active cells after 48 hours of compound treatment as a proxy for cell viability.
Assay Submitter: Nathalia J. Martinez, National Center for Advancing Translational Sciences, National Institutes of Health, Rockville, MD, USA; email: natalia.martinez@nih.gov
[1] Shen, M et al. Quantitative high-throughput phenotypic screening of pediatric cancer cell lines identifies multiple opportunities for drug repurposing. Oncotarget 2017 Dec 19;9(4):4758-4772. PMID 29435139.
The cells were obtained from University of North Carolina (UNC), Pediatric Preclinical Testing Program (PPT), and Coriell Institute (CI).
qHTS cell viability assay:
Cells were assayed in growth media at a density of 500-1,000 cells/well. Five microliters of cells were dispensed into 1,536-well, white, solid-bottom, TC-treated plates (Greiner Bio One) using a multidrop dispenser and incubated at 37 degrees C, 5% CO2, under a humidified atmosphere for 5 hours. Twenty-three nanoliters of compounds and controls (neutral control DMSO or positive control bortezomib at final concentration of 2.3 µM) were subsequently transferred by Kalypsys pintool. For primary screens, the MIPE collection was tested at 11-point dilutions (final concentrations range from 0.78 nM to 46 µM) and the NPC collection at 8-point dilutions (final concentrations range from 0.59 nM to 46 µM). Compounds tested in follow-up screens were assayed at 11-point dilutions. Cells were incubated for 48 hours, followed by addition of 3 uL of CellTiter-Glo (Promega). After a 15 min incubation at room temperature, samples were analyzed for luminescence intensity using a ViewLux High-throughput CCD imager equipped with clear filters.
On the technique in general: In qHTS, concentration-response curves come from the screen itself.
Regarding `COc1ccc2c(c1OC)C(=O)O[C@H]2[C@@H]1c2cc3c(cc2CCN1C)OCO3`, the Potency result is “inactive”.

In the case of `CC(Cc1ccccc1)N(C)Cc1ccco1` (stereo not given), the Potency result was “inactive”.

In the case of `CC(C)N(CCC(C(N)=O)(c1ccccc1)c1ccccn1)C(C)C` (stereo not given), the Potency result was “inactive”.

On to `COP(=S)(OC)Oc1ccc(SC)c(C)c1`, for which the Potency result was “inactive”.

In the case of `CN1CCC(O)(c2ccc(F)cc2)C(C(=O)c2ccc(F)cc2)C1` (stereo not given), the Potency result was “inactive”.

Take `CCc1cc2c(s1)-n1c(C)nnc1CN=C2c1ccccc1Cl`: the Potency result was “inactive”.

For the compound `Cc1ncsc1CCCl`, the Potency result was “inactive”.

Regarding `COc1ccc2c3c1O[C@H]1[C@H](O)CC[C@H]4[C@@H](C2)N(C)CC[C@@]341`, the Potency entry is “inactive”.

For `[N-]=[N+]=CC(=O)OC[C@H](N)C(=O)O`, the Potency result was “inactive”.

Turning to `C[C@]12CCC(=O)C=C1CC[C@@H]1[C@@H]2CC[C@]2(C)C(=O)CC[C@@H]12`, the Potency entry was “inactive”.

For the compound `CN1C(=O)CCS(=O)(=O)C1c1ccc(Cl)cc1` (stereo not given), the Potency entry was “inactive”.

As for `C[C@]12CC[C@@H]3c4ccc(OC(=O)N(CCCl)CCCl)cc4CC[C@H]3[C@@H]1CC[C@@H]2OP(=O)(O)O`, the Potency entry was “inactive”.

On to `NNc1ccccc1`, for which the Potency result was “inactive”.

Regarding `CCN[C@@H](C)Cc1ccccc1`, the Potency entry is “inactive”.

In the case of `CCN[C@@H](C)Cc1cccc(C(F)(F)F)c1`, the Potency entry is “inactive”.

As for `COC1CC(=C(c2cccs2)c2cccs2)C[N+](C)(C)C1` (stereo not given), the Potency entry was “inactive”.

Consider `CN(C)CCc1c[nH]c2cccc(OP(=O)(O)O)c12`, for which the Potency entry is “inactive”.

For the compound `O=[N+]([O-])O[C@H]1CO[C@H]2[C@@H]1OC[C@H]2O[N+](=O)[O-]`, the Potency entry is “inactive”.

For the compound `C=CCC1([C@H](C)CCC)C(=O)NC(=O)NC1=O`, the Potency result is “inactive”.

As to `O=C(Nc1ccc(Br)cc1)c1cc(Br)cc(Br)c1O`, the Potency was 21.1 µM (active).

Turning to `CCCCC/C=C\C/C=C\C/C=C\C/C=C\CCCC(=O)NCC(=O)O`, the Potency result is “inactive”.

Turning to `NC1=NC(=O)C(c2ccccc2)O1` (stereo not given), the Potency entry is “inactive”.

On to `O=C1c2ccccc2C(=O)C1C(=O)C(c1ccccc1)c1ccccc1`, for which the Potency is 26.6 µM (active).

Consider `O=C1c2ccccc2C(=O)c2ccccc21`, for which the Potency entry is “inactive”.

Regarding `C[C@]12CC[C@@H]3c4ccc(OC(=O)N(CCCl)CCCl)cc4CC[C@H]3[C@@H]1CC[C@@H]2O`, the Potency entry is “inactive”.

In the case of `C=CCN1C[C@H](C)N([C@H](c2ccc(C(=O)N(CC)CC)cc2)c2cccc(OC)c2)C[C@H]1C`, the Potency result was “inactive”.

Regarding `c1ccc(CN2CCNCC2)cc1`, the Potency entry is “inactive”.

For `CC(=O)C1CCOC1=O` (stereo not given), the Potency result is “inactive”.

Regarding `CC(C)c1cccc(C(C)C)c1O`, the Potency result was “inactive”.

On to `CC[N+]1(CC)CCC(OC(=O)C(O)(c2ccccc2)c2ccccc2)C1` (stereo not given), for which the Potency entry was “inactive”.

With `CCCN(CCC)C(=O)Cc1c(-c2ccc(Cl)cc2)nc2ccc(Cl)cn12`, the Potency result was “inactive”.

With `COc1cc(CCN)cc(OC)c1OC`, the Potency entry is “inactive”.

On to `CN1C(=O)COc2c(C(=O)NC3CN4CCC3CC4)cc(Cl)cc21` (stereo not given), for which the Potency entry is “inactive”.

As for `ClCCN1CCCC1`, the Potency result is “inactive”.

Turning to `CC(C)=CC1C(C(=O)OCN2C(=O)C3=C(CCCC3)C2=O)C1(C)C` (stereo not given), the Potency result is “inactive”.

With `C[C@@H]1CC2=CC(=O)CC[C@@H]2[C@H]2CC[C@@]3(C)[C@@H](CC[C@]3(C)O)[C@@H]21`, the Potency entry was “inactive”.

Regarding `CCC(C)C(C)(COC(N)=O)COC(N)=O` (stereo not given), the Potency entry was “inactive”.

For the compound `C#CC(O)(C=CCl)CC` (stereo not given), the Potency entry was “inactive”.

`CC(C)(C)NCC(O)c1ccccc1Cl` (stereo not given): the Potency result is “inactive”.

As to `Nc1nc(N)nc(NC2CC2)n1`, the Potency entry is “inactive”.
